This is an account of results in PubChem BioAssay (Tox21).

Where “and” joins values, the source holds several entries; their conditions need not be identical. Equal values may be shown once. Records with an inconclusive call do not appear. A call without a number means that no potency is given here. More than one record can exist for a structure, and the calls need not agree. Calls of active or inactive are those of the source. Calls come from the whole dose curve; as a rule, active = well fitted cell-killing curve with a large enough effect in the repeat runs (not every such curve was filed as active); inconclusive = weak or mixed curves, or effect the other way; inactive = no such curve, though single readings can be large or run the other way.
Potency is the fitted concentration of half-maximal effect.

A short description of this test: qHTS assay to identify small molecule antagonists of the estrogen related receptor signaling pathway with the pleiotropic PPARgamma coactivator (PGC) from Tox21 10K library - cell viability counter screen (AID 1224840). Note: nearly all actives have a fitted effect of over 40% in size. As to conditions: PGC/ERR reporter cells viability, CellTiter-Fluor, 17.5 h; series mostly up to 92.4 µM; viability change, negative = cytotoxic: at the top concentration. The text has this: National Center for Advancing Translational Sciences [NCATS]
NIH Chemical Genomics Center [NCGC]
U.S. Environmental Protection Agency [EPA]
National Institutes of Environmental Health Sciences [NIEHS]
National Toxicology Program [NTP]
U.S. Food and Drug Administration [FDA]
Estrogen related receptors (ERRs), the first orphan nuclear receptors discovered, play an important role in the control of cellular energy metabolism. ERRs are required for high-energy production in response to the environmental challenges. The pleiotropic PPARgamma coactivator (PGC) is a major partner of ERR and a key regulator in energy homeostasis. Together they have been implicated in the etiology of metabolic disorders such as Type 2 diabetes and metabolic syndrome. ERR-alpha was also identified as an adverse marker for breast cancer progression; ERR-alpha-positive tumors have a poor prognosis. To screen and to identify environmental compounds that perturb the ERR and PGC/ERR signaling pathways could provide valuable information for potential therapeutic or preventive measures in the treatment of metabolic disease. To differentiate true PGC/ERR antagonists or agonist from cytotoxic substances, the assay is multiplexed with cell viability assay.
Tox21 Assay Protocol Summary:
The PGC/ERR cells were dispensed at 2,000 cells/5 ul/well in 1536-well white plates using a Multidrop dispenser. After the assay plates were incubated at a 37 C/5% CO2 incubator for 6 hours, 23 nL of compounds dissolved in DMSO, positive and negative controls or DMSO only was transferred to the assay plate by a pin tool. The plates were incubated at 37 C for 17.5 hours. 1 ul/well of CellTiter-Fluor reagent was added into the assay plates using a Flying Reagent Dispenser. After 30-minute incubation at 37 C/5% CO2, the fluorescence intensity in the plates was measured using a ViewLux plate reader.
On the technique in general: In qHTS, concentration-response curves come from the screen itself.
Turning to `O=Cc1ccc(CO)o1`, the Potency entry was “inactive”.
The same measure, in the same setting: as for `CCCN(CCC)C(=O)SCC`, the entry is “inactive”; as for `NC(=O)c1ncn([C@@H]2O[C@H](CO)[C@@H](O)[C@H]2O)n1`, “inactive”.
The same measure, in the same setting: as for `COc1cc(NC(=O)CC(C)=O)c(OC)cc1Cl`, the entry is “inactive”; as for `CC1(C)C(=O)N(Cl)C(=O)N1Cl`, “inactive”; as for `CCc1cccc(O)c1`, “inactive”.
Turning to `COc1ccc(N)c(OC)c1`, the “viability change, negative = cytotoxic” value is 0.203% [at 42.5 µM] (inactive).
`O=[N+]([O-])c1ccccc1C(F)(F)F`: the Potency result is “inactive”.
Still for that read-out and setting: as for `CCCOC(=O)NCCCN(C)C`, the entry is “inactive”; as for `CC/C(C)=N/O`, “inactive”; as for `CCCCCCCCO`, “inactive”.
On the same count and under the same terms, the entry for `COc1c2ccoc2cc2oc(=O)ccc12` is “inactive”.
Still for that read-out and setting: as for `O=C1CCCCCCCCCCC1`, the entry is “inactive”; as for `COC(=O)OC`, “inactive”; as for `NC1CCCCC1N` (stereo not given), “inactive”.
For `CC(=O)OC(C)(C)C1CC=C(C)CC1` (stereo not given), the Potency entry is “inactive”.
The same measure, in the same setting: as for `OCc1ccc(Cl)cc1Cl`, the entry is “inactive”.
Still for that read-out and setting: the entry for `CN1Cc2c(N)cccc2C(c2ccccc2)C1` (stereo not given) is “inactive”; for `Clc1cccc(Cl)c1NC1=NCCN1` it is “inactive”.
`CC(=O)OC[C@H]1O[C@@](COC(C)=O)(O[C@H]2O[C@H](COC(C)=O)[C@@H](OC(C)=O)[C@H](OC(C)=O)[C@H]2OC(C)=O)[C@@H](OC(C)=O)[C@@H]1OC(C)=O`: the Potency entry was “inactive”.
In the case of `Oc1ccc(Cc2ccccc2O)cc1`, the Potency entry was “inactive”.
Still for that read-out and setting: as for `CC(=O)OCCC(C)C`, the entry is “inactive”; as for `Cc1ccccc1C=O`, “inactive”; as for `CCCCC(=O)O`, “inactive”.
Still for that read-out and setting: the entry for `CC1(C)[C@@H](O[C@H]2O[C@H](C(=O)O)[C@@H](O)[C@H](O)[C@H]2O[C@@H]2O[C@H](C(=O)O)[C@@H](O)[C@H](O)[C@H]2O)CC[C@]2(C)[C@H]3C(=O)C=C4[C@@H]5C[C@@](C)(C(=O)O)CC[C@]5(C)CC[C@@]4(C)[C@]3(C)CC[C@@H]12` is “inactive”.
Still for that read-out and setting: the entry for `N#CCC(=O)O` is “inactive”; for `Nc1cccc(C(F)(F)F)c1` it is “inactive”; for `Cc1ccc(C)c(S(=O)(=O)O)c1` it is “inactive”.
As for `Cc1cccc(C)c1[N+](=O)[O-]`, the Potency result was “inactive”.
Still for that read-out and setting: the entry for `CC(=O)OCc1ccc2c(c1)OCO2` is “inactive”.
Same read-out and setting: the entry for `N[C@@H](Cc1cc(I)c(Oc2ccc(O)c(I)c2)c(I)c1)C(=O)O` is “inactive”; for `CS(=O)(=O)c1ccc(Cl)cc1` it is “inactive”.
In the case of `CC/C=C(\C(=O)N[C@@H]1C(=O)N2C(C(=O)OCOC(=O)C(C)(C)C)=C(COC(N)=O)CS[C@H]12)c1csc(N)n1`, the Potency entry is “inactive”.
For the molecule `O=c1c(O)c(-c2ccc(O)c(O)c2)oc2cc(O)cc(O)c12`, the Potency result is “inactive and 24.3 µM (active)”.
On the same count and under the same terms, as for `CCCCCCCCC(=O)O`, the entry is “inactive”; as for `CC(=O)Nc1ccc(CC(=O)O)cc1`, “inactive”.
Turning to `CC(C)(C)NC[C@H](O)COc1nsnc1N1CCOCC1`, the Potency entry was “inactive”.
Regarding `C=CC(=O)NCOCCCC`, the Potency entry is “inactive”.
In the case of `NC(N)=S`, the Potency entry is “inactive”.
Still for that read-out and setting: the entry for `CC(=O)OC/C=C(\C)CCC=C(C)C` is “inactive”.
